AI-2 QS modul = modulates the Vibrio harveyi AI-2 quorum sensing system; activity change, % at 7.5 µM; Vibrio harveyi JMH597 AI-2 luminescence/OD600 ratio, 9 h; hits give low values; strain lacks LuxN and CqsS sensors; 0 = neutral-control median; 0.4% of 300,000 active; AID 2094; in the data active means activity change below about -75%, passing the limit was not always enough; inconclusive means no clear call, values can overlap the other calls;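 further: luminescence divided by OD600 gain over 9 h not by final OD600 alone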
Statin myotox sup = protects C2C12 myotubes from simvastatin toxicity; rescue of ATP level, % at 7.49 µM; 0.78% of 330,000 active; ATP luminescence, 48 h; scaled: DMSO 0, geranylgeraniol control 100;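 active means mean ATP rescue above about 67%, or every replicate alone reaching that limit, limit read from the data, passing the limit was not always enough; inconclusive means no clear call, values can overlap the other calls; inactive means mean under the limit and some replicate under it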;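 further: myotubes were challenged with 10 µM simvastatin during compound exposure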
HIF activator = HIF pathway transcriptional activation; AID 1910; U2OS HRE-luciferase reporter, luminescence; normalized: DMSO 0%, desferrioxamine 100%; 0.32% of 300,000 active; activation, % at 7.5 µM (by protocol);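 active means mean activation of at least 10% of the iron chelator positive control signal, with at least half of replicates also reaching 10%; inconclusive means mean and replicate majority disagree about reaching 10%; inactive means mean and most replicates under 10%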
Rce1 inh = yeast Ras-converting enzyme inhibition; AID 2563; calls only; Q03530; yeast membranes, quenched prenylated peptide cleavage fluorescence; 0.27% of 290,000 active;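 active means fall in fluorescence gain of 50% or more versus controls, with final raw signal at or below 3038400; inconclusive means same 50% fall but final raw signal above 3038400; inactive means fall in fluorescence gain under 50%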;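 further: plate controls were neutral control wells for no effect and wells lacking membranes for full effect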
Target sequence (Q03530 whole entry, looked up): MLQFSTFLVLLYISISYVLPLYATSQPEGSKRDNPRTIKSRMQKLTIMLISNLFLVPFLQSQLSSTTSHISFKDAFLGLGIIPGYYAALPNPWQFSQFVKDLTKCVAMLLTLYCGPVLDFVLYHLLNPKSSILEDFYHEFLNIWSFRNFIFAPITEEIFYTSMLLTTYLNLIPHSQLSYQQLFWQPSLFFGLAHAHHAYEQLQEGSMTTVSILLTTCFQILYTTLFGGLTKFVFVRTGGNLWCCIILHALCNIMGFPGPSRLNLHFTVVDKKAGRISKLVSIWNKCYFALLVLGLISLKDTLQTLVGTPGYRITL
PGC1a acetyl inh = modulators of PGC1a acetylation; inhibition, % at 15.6 µM; U2OS PGC1a acetylation, AlphaScreen anti-acetyl-lysine; with virally co-expressed GCN5 acetyltransferase; 0.17% of 350,000 active;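 active means every replicate shows inhibition of at least 40%; inconclusive means mean inhibition at least 40% but some replicate below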;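 further: 0% = neutral control wells and 100% = positive control wells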
JMH597 growth = retest: blocks Vibrio harveyi JMH597 growth; shares compounds with AI-2 QS modul; OD600 absorbance, 9 h; lacks LuxN and CqsS sensors; growth inhibition, % at 7.5 µM; 1% of 750 active; AID 2726;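 active means every replicate shows growth inhibition above 50%; inconclusive means at least half, but not all, replicates pass that cutoff; inactive means fewer than half of replicates pass it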
BB721 const-QS lum = retest counter-screen: lowers luminescence of constitutive-QS Vibrio harveyi BB721 | shares compounds with AI-2 QS modul | 9 h | inhibition, % at 7.5 µM | 95% of 750 active;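 active means inhibition above about 80% in every replicate, not just on average, limit read from the data; inconclusive means at least half of replicates past the limit, but not all; inactive means fewer than half of replicates past the limit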
BB721 growth = retest: inhibitors of Vibrio harveyi BB721 growth; 3% of 750 active; OD600 absorbance, 9 h; growth inhibition, % at 7.5 µM; AID 2728; shares compounds with AI-2 QS modul;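 active means every replicate shows growth inhibition above 50%; inconclusive means at least half but not all replicates above 50% inhibition; inactive means under half of replicates above 50% inhibition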
JMH597 AI-2 mod = Vibrio harveyi AI-2 signaling luminescence modulation – JMH597 strain, confirmation; shares compounds with AI-2 QS modul; Vibrio harveyi JMH597 AI-2 quorum sensing luminescence, 9 h; luxN and CqsS knockout, AI-2 only; inhibition, % at 7.5 µM; 97% of 750 active; AID 2736;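 active means every replicate shows more than 75% inhibition of signal versus neutral control wells; inconclusive means half to three quarters of replicates exceed 75% inhibition; inactive means fewer than half of replicates exceed 75% inhibition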
Numbers without * were called inactive; i = inactive; ? = inconclusive; . = not tested or not shown; + = active, no number. An excerpt weighted towards active compounds, which were near 1.3% of everything screened.

SMILES | AI-2 QS modul | Statin myotox sup | HIF activator | Rce1 inh | PGC1a acetyl inh | JMH597 growth | BB721 const-QS lum | BB721 growth | JMH597 AI-2 mod
Cc1cccc(OCc2nnc(SCC(=O)N3CC(=O)Nc4ccccc43)o2)c1 | -93* | . | -1 | i | 2 | 1 | 96* | 0 | 98*
C[C@H](CO)N1C[C@H](C)[C@@H](CN(C)S(C)(=O)=O)OCCCC[C@H](C)Oc2ccc(NS(=O)(=O)c3ccc(F)cc3)cc2C1=O | . | -8 | . | . | 13 | . | . | . | .
C[C@@H]1CN([C@H](C)CO)C(=O)Cc2cc(NC(=O)Cc3cn(C)c4ccccc34)ccc2O[C@@H]1CN(C)Cc1ccccc1 | . | 48 | . | . | . | . | . | . | .
COc1ccc(NC(=O)CN2C(=O)NC(c3ccccc3)(c3ccccc3)C2=O)cc1 | -94* | 13 | 0 | . | . | 2 | 92* | 14 | 96*
CC(C)c1ccc(NC(=O)COc2nncc3ccccc23)cc1 | -96* | . | 0 | + | . | 47 | 99* | ? | 100*
COCC(=O)Nc1ccc2c(c1)C(=O)N(C)C[C@H](OC)[C@@H](C)CN(C(=O)Cc1ccccn1)[C@@H](C)CO2 | . | -6 | . | . | -5 | . | . | . | .
Cc1ccc(NC(=O)CCOc2ccccc2C)cc1C | -78* | 13 | 0 | i | . | 39 | 92* | 31 | 93*
CCc1ccc(O)c(-c2cc(C(=O)Nc3cccnc3)[nH]n2)c1 | -94* | -20 | 2 | i | 7 | -13 | 97* | 3 | 97*
CCCN(CCC)C(=O)c1ccccc1C(=O)N(CCC)CCC | 8 | 6 | 0 | i | 6 | . | . | . | .
C[C@H](CO)N1C[C@H](C)[C@H](CN(C)S(=O)(=O)c2cccs2)OCCCC[C@H](C)Oc2ccc(NC(=O)Nc3ccc4c(c3)OCO4)cc2C1=O | . | . | . | . | -22 | . | . | . | .
C[C@H]1CN([C@@H](C)CO)C(=O)Cc2cc(NC(=O)C3CCCCC3)ccc2O[C@@H]1CN(C)Cc1ccc(-c2ccccc2)cc1 | . | 23 | . | . | -2 | . | . | . | .
CO[C@@H]1CN(C)C(=O)c2ccc(NS(C)(=O)=O)cc2OC[C@@H](C)N(Cc2cncnc2)C[C@@H]1C | . | 8 | . | . | -8 | . | . | . | .
Cc1noc(C)c1S(=O)(=O)Nc1cccc2c1O[C@H](CN(C)C(=O)Nc1ccc3c(c1)OCO3)[C@H](C)CN([C@@H](C)CO)C2=O | . | -8 | . | . | -7 | . | . | . | .
O=C(Nc1cccc(Cl)c1)OCCOc1ccccc1 | -87* | -9 | 1 | i | -6 | 8 | 92* | -6 | 92*
Cc1ccc(-c2nc3ncccc3o2)cc1N | 2 | 7 | 2 | i | 3 | . | . | . | .
CN(Cc1nccs1)C(=O)c1cc(COc2cccc3cnccc23)on1 | -94* | -3 | 0 | i | 20 | 27 | 97* | 26 | 99*
CO[C@H]1O[C@H](CO)[C@@H](OC(=O)Nc2ccccc2)[C@H](OC(=O)Nc2ccc3c(c2)OCO3)[C@@H]1OC(=O)Nc1ccc2c(c1)OCO2 | . | . | . | . | -8 | . | . | . | .
Nc1c(S(=O)(=O)c2ccccc2)nnn1-c1ccccc1 | -97* | -12 | -1 | i | 2 | 11 | 100* | -40 | 100*
Clc1cccc(CON/C=N/c2ncnc3sccc23)c1 | -92* | 12 | 0 | i | 2 | 44 | 96* | 0 | 98*
O=C(OCc1ccc(Br)cc1)c1ccncc1 | -2 | -5 | 0 | i | 7 | . | . | . | .
Cc1ccccc1CC1(CO)CCCN(C(=O)CCC(F)(F)F)C1 (configuration not stated) | 3 | 11 | 0 | i | . | . | . | . | .
O=C1COc2ccc(C(=O)COC(=O)/C=C/c3ccc(Br)o3)cc2N1 | -96* | -5 | 0 | i | 5 | 12 | 99* | 1 | 99*
CCc1ccc(CCC(=O)Nc2ccc(Br)cc2)o1 | -91* | -8 | 0 | i | 5 | -20 | 95* | -26 | 97*
CC(=O)N1CC[C@@H]2[C@H]1c1cc(-c3ccccc3)ccc1N(C)[C@H]2CO | . | 4 | . | . | -3 | . | . | . | .
COC(=O)CCS(=O)(=O)c1nc(-c2ccccc2)cc(C(F)(F)F)n1 | 25 | . | 3 | i | . | . | . | . | .
SMILES | AI-2 QS modul | Statin myotox sup | HIF activator | Rce1 inh | PGC1a acetyl inh | JMH597 growth | BB721 const-QS lum | BB721 growth | JMH597 AI-2 mod
O=C(Cn1c(=O)sc2ccccc21)Nc1ccc(S(=O)(=O)N2CCCCC2)cc1 | -90* | . | -1 | i | . | 44 | 96* | 28 | 99*
CO[C@@H]1CN(C)C(=O)c2ccc(NC(=O)C3CC3)cc2OC[C@@H](C)N(C(=O)C2CCCCC2)C[C@H]1C | . | . | . | . | -8 | . | . | . | .
Cc1ccc(Cc2cnc(NC(=O)c3ccco3)s2)cc1 | -86* | -4 | 0 | i | 11 | 27 | 97* | ? | 98*
Cc1ccccc1NC(=O)Nc1ccc2c(c1)C(=O)N(C)[C@@H]1CC[C@H](CC(=O)O)O[C@@H]1CO2 | . | 1 | . | . | 2 | . | . | . | .
CCOc1ccc(NC(=O)CN2C(=O)CSC(C)C2=O)cc1 (configuration not stated) | -78* | . | 0 | i | 4 | 16 | 91* | 10 | 93*
O=C(C[C@@H]1C[C@H]2c3cc(NS(=O)(=O)c4ccc(F)cc4)ccc3O[C@H]2[C@@H](CO)O1)NCc1cccc(F)c1 | . | -6 | . | . | 1 | . | . | . | .
CCCc1cc(C(=O)Nc2ccc(F)c(Cl)c2)no1 | -82* | 37 | 0 | i | . | 38 | 96* | -78 | 97*
CSc1ccc(C2N=C(c3ccccc3)NO2)cc1 (configuration not stated) | -85* | 13 | 1 | i | . | 31 | 95* | 13 | 96*
COc1cccc(-c2ccc(C3[C@H]4CNC[C@@H]3N4C(=O)NC3CCCCC3)cc2)c1 (some centres not stated) | . | . | . | . | 9 | . | . | . | .
COc1ccc(-c2cc(COc3ccccc3)on2)cc1 | -89* | . | 5 | i | 4 | 13 | 97* | -17 | 98*
Cc1cccc(OCc2cc(-c3ccccc3)no2)c1C | -96* | . | 1 | i | . | 25 | 99* | 33 | 99*
CCCCCCOC(=O)Cc1c(C)nc(N)[nH]c1=O | 23 | 1 | 0 | i | -5 | . | . | . | .
CC(C)C(CCNC(=O)CN1C(=O)c2ccccc2C1=O)c1ccco1 (configuration not stated) | -84* | -10 | 0 | i | -17 | 12 | 94* | 2 | 97*
Cc1ccc(NC(=O)Cn2cccc2)c(Br)c1 | 23 | 3 | 1 | i | 8 | . | . | . | .
CCc1ccc(OCC(=O)O/N=C(\N)c2cccnc2)cc1 | -92* | -1 | 2 | i | -6 | 11 | 95* | -3 | 96*
CN(CC(=O)Nc1ccc(Cl)c(C(F)(F)F)c1)C(=O)c1cccs1 | -89* | -3 | 0 | i | -6 | 24 | 98* | 25 | 98*
N#Cc1c(/N=C/c2cccs2)sc2c1CCC2 | 4 | 3 | 5 | i | 6 | . | . | . | .
O=C(CC1CC1)N1[C@H](CO)[C@@H](c2ccccc2)C12CN(Cc1cc(F)ccc1F)C2 | . | . | . | . | 7 | . | . | . | .
